The structures appear in SMILES notation. The panel holds about 83,000 compounds, 20% with a hit somewhere; the sample as a whole holds those more often.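 Cell lines were cultured in 96-well plates, exposed to a single compound concentration, and assessed for percent growth 48 hours later.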 Unmarked numbers belong to inactive results. Activity calls are given as the source filed them. How the source made its calls: active means growth percent below 10; inactive means the rest.

Common to all, as to experiment: NCI-60 one-dose screen, 48 h (100 = growth as untreated, 0 = no growth, -100 = all killed)
What all share (conditions): 10 µM unless noted

Assay [1] relates to HCT-15 colon.
Assay [2] relates to HT29 colon.
In assay [3] the test system is SNB-75 CNS.
For assay [4], the system named is SNB-19 CNS.
Assay [5] deals with U251 CNS.
In assay [6] the test system is PC-3 prostate.
For assay [7], the system named is SK-MEL-5 melanoma.
Assay [8] relates to UACC-62 melanoma.
In assay [9] the test system is LOX IMVI melanoma.
The subject of assay [10] is SK-MEL-28 melanoma.
Assay [11] deals with SK-MEL-2 melanoma.
The subject of assay [12] is EKVX NSCLC.
In assay [13] the test system is SN12C renal.
The test system of assay [14] is UO-31 renal.
In assay [15] the test system is ACHN renal.
Assay [16] has as its system CAKI-1 renal.
In assay [17] the test system is A498 renal.
Assay [18] has as its system CCRF-CEM leukemia.
Assay [19] relates to MOLT-4 leukemia.
The test system of assay [20] is TK-10 renal.

On to `CC(=O)O[C@@H]1C[C@]2(C(C)C)O[C@@]1(C)[C@@H]1CCC(C)=C1[C@@H]2OC(=O)/C=C/c1ccccc1`, for which the growth in assay [1] was 87.2%; in assay [2] it was 74.8%; in [3] it was 89.1%; in assay [4] it was 102%; in assay [5], 91.2%; in assay [6], 56.5%. Also, the growth was 90.7% in assay [7]; 83.6% in [8]; 83.3% in [9]; 97.3% in assay [10]; 89.7% in assay [11]; 83.5% in [12]. Besides, the growth in assay [13] is 48.4%; in [14] it was 60.5%; in assay [15], 34.6%; in [16] it was 71.3%; in assay [17], -4.32% (active); in [18], 84.9%. In addition, the growth in assay [19] was 83.8%.

In the case of `N#Cc1c(-c2ccc(Cl)cc2)c(C#N)c2c(C#N)c(N)nn2c1N`, the growth in [1] was 88.2%; in assay [2], 83.3%; in assay [3], 74.8%; in assay [4] it was 88.2%; in [5], 87.9%; in [6], 65.2%. For the same molecule, the growth in assay [7] was 87.9%; in [8] it was 72.9%; in [9], 76.6%; in [10], 99.3%; in assay [11] it was 93.1%; in [12] it was 68.3%. Further, the growth in assay [13] is 87.8%; in [14], 67.1%; in assay [15] it was 87.7%; in assay [16], 71.6%; in [17], 78.2%; in assay [18], 73.9%. In addition, in assay [19], the growth is 79.4%.

`COc1cc(OC)c(/C=C/C(=O)c2c(OC)cccc2OC)c(OC)c1`: the growth in [1] is 15.7%; in assay [2] it was 0.507% (active); in assay [3], 10.6%; in assay [4] it was 19.3%; in [5], 5.71% (active); in assay [6], 11.6%. For the same molecule, the growth was 1.1% (active) in [7]; -20.6% (active) in assay [8]; -4.2% (active) in assay [9]; 13.2% in assay [10]; -14.9% (active) in assay [11]; 42.9% in assay [12]. For the same molecule, the growth in assay [13] was 24.1%; in assay [14], 28.9%; in assay [15], 19.6%; in assay [16], 14.8%; in assay [17] it was 21.4%; in [18] it was 16.2%. In [19], the growth was 18.6%.

Regarding `O=C(Nc1cccc(Cl)c1)Nc1cccc(Cn2c(=O)[nH]c3ccc(Oc4ncccn4)cc3c2=O)c1`, the growth in [1] was 80.6%; in assay [2], 38.8%; in assay [3], 57.8%; in [4], 55.6%; in assay [5], 31.3%; in [6], 36.5%. Also, the growth in [7] was 25.5%; in assay [8], 49.3%; in assay [9], 49.7%; in [10] it was 59.1%; in assay [11], 69.6%; in assay [12], 72.4%. For the same molecule, the growth is 76% in assay [13]; 61.8% in assay [14]; 68.9% in assay [20]; 72.2% in assay [15]; 63.8% in assay [16]; 32.6% in [18]. The growth in [19] was 6.46% (active).

As for `NS(=O)(=O)c1ccccc1NC(=O)Nc1nc2ccccc2s1`, the growth in assay [1] was 100%; in assay [2] it was 98.2%; in assay [3] it was 86.9%; in [4], 98%; in assay [5] it was 99.1%; in assay [6] it was 97.8%. For the same molecule, the growth is 99.8% in [7]; 101% in [8]; 91.8% in [9]; 103% in [10]; 102% in [11]; 85.6% in [12]. Further, the growth in assay [13] is 98.3%; in assay [14] it was 84.1%; in assay [15], 99.4%; in assay [16], 89.7%; in assay [17] it was 97.6%; in [18] it was 99.2%. Further, the growth in assay [19] was 102%.

In the case of `Cc1c[n+](Cc2ccc3ccccc3c2)cn1Cc1ccc2ccccc2c1`, the growth was 95.1% in assay [1]; -35.5% (active) in assay [2]; -0.361% (active) in assay [3]; 17.7% in [4]; 10.3% in [6]; -71.2% (active) in assay [7]. The growth is -30.5% (active) in assay [8]; 19.5% in [9]; 4.48% (active) in assay [10]; -48.5% (active) in assay [11]; 38.1% in assay [12]; 7.56% (active) in assay [13]. Moreover, the growth is 77.6% in assay [14]; -4.54% (active) in assay [20]; 89.5% in assay [15]; 94% in assay [16]; 50.1% in assay [17]; -3.59% (active) in assay [19].

For `O=C(Nc1ccc(Oc2cccc(Cl)c2)c(Cl)c1)c1cnccn1`, the growth in assay [1] is 23.3%; in [2], 2.14% (active); in [3], -20.9% (active); in assay [4], 33.5%; in assay [5] it was 16.5%; in assay [6], 11.1%. Further, the growth in [7] was 25.8%; in assay [8], 28.4%; in assay [9] it was 29.9%; in assay [10] it was 64.9%; in [11], 43.6%; in [12], 53.2%. The growth was 44.4% in assay [13]; 37.3% in assay [14]; 40% in assay [15]; 21.6% in assay [16]; 26.2% in assay [19].

The values above are taken from PubChem BioAssay (NCI).
